A selection: hits, their analogues and other compounds. The true share with any hit is near 2.5%.
D2 PAM-1: potentiates the human D2 dopamine receptor allosterically; potentiation, % (no concentration beside the values); P14416; DiscoveRx D2 beta-arrestin cells, luminescence, 90 min; 100% = 57 uM dopamine signal; 0.23% of 360,000 active; in the data active = potentiation above about 50%; inconclusive = mostly about 30% to 49%
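PathHunter beta-arrestin assay in DiscoveRx D2 cells. Compounds were added with an EC20 of dopamine (50 nM final) for 90 min at 37 deg C. Luminescence was read 1 h after detection reagent, with 57 uM dopamine as the EC100 control.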
D2 ag-1: agonists of human D2 dopamine receptor (beta-arrestin). P14416. DiscoveRx PathHunter D2 beta-arrestin, luminescence, 90 min; 100% = 57 uM dopamine signal. activation, % (no concentration beside the values). 0.084% of 360,000 active; in the data active = activation above about 40%; inconclusive = between about 15% and that limit
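Agonist mode: compounds alone added to overnight-plated D2 PathHunter cells for 90 min at 37 C, with 57 uM final dopamine (EC100) defining full response. Beta-arrestin recruitment detected by chemiluminescent reagent, read after 1 h at ambient temperature.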
Apoferritin bind: binds horse apoferritin like a general anesthetic | Potency, µM (highest dose often 77.5 µM), for the others: top-dose activity change, negative = displacement, hits mostly inhibitors | 0.074% of 350,000 active | apoferritin/1-aminoanthracene competitive binding, fluorescence | P02791; note: potency is the fitted concentration of half-maximal effect; % is set by controls: 0 for no effect and ±100 for the full control effect; nearly all actives have a fitted effect of over 20% in size
Target sequence (P02791 2-175 limits assumed): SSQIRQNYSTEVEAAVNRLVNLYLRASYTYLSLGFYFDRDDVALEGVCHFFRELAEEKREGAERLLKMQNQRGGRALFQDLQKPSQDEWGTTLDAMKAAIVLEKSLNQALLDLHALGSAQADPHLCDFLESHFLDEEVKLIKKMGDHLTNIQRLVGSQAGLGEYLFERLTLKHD
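Apoferritin-based anesthetic binding model; compound displacement of fluorescent 1-AMA measured as endpoint fluorescence after 10 minutes at room temperature, scaled to free-ligand and complex controls.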
D2 ag-2: activates the human D2 dopamine receptor; P14416; HEK293 T-REx D2 cells, calcium flux agonist mode; activation, % at 2 µM; 0.53% of 340,000 active;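 active = activation over 3 SD above normal in the single-dose calcium agonist read, cut at about 30% in these data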; note: 0% is about no effect
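Tetracycline-induced HEK293 T-REx cells with force-coupled D2 receptor, plated overnight at 30 C, loaded with no-wash calcium dye. After a 10 s baseline, compound was pin-added and calcium flux read kinetically for 180 s; calcium rises flagged agonists.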
D2 PAM-2: D2 dopamine receptor (human) potentiation | P14416 | HEK293 T-REx D2, calcium flux, EC20 dopamine potentiation | potentiation, % at 10 µM | 0.34% of 340,000 active;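 active = potentiation over 3 SD above the plate norm, cut at about 30% in these data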; note: 0% is about no effect
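Using a no-wash calcium dye in inducible, force-coupled HEK293 Trex cells expressing D2, we tracked fluorescence each second for 180 s after compound, then for 180 s after EC20 dopamine to detect augmented signalling.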
D2 antagonist: antagonizes the human D2 dopamine receptor | HEK293 TREx D2 cells, calcium flux, dopamine EC80 | inhibition, % at 10 µM | 2% of 340,000 active | AID 485344; in the data active = inhibition above about 30%; inactive = below that, where a call was filed; note: 0% is about no effect
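HEK293 T-REx D2 cells, tet-induced, calcium dye no-wash. Cpd pintool add, 180 s kinetic, then EC80 DA, 180 s kinetic. Ca flux read.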
D3 ag: confirmation of human D3 dopamine receptor agonists, beta-arrestin. Potency, µM (top dose mostly 76.9 µM), without a hit: top-dose activation, actives largely listed as activators. 4% of 2,300 active. DiscoveRx D3 beta-arrestin cells, luminescence, 90 min. shares compounds with D2 ag-2;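 note: potency is the fitted concentration of half-maximal effect; 100% = dopamine control response; nearly all actives have a fitted effect of over 70% in size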
D2 ag-3: activates human D2 dopamine receptor in D3 counterscreen. DiscoveRx PathHunter D2 beta-arrestin, luminescence, 90 min; response scale: percent relative to full dopamine signal. AID 720507. 5.9% of 2,300 active. Potency, µM (titrated, usually from 76.9 µM), for the others: at the highest dose activation, usual class: activators. shares compounds with D2 ag-2; note: potency is the fitted concentration of half-maximal effect; % of control where 0% means no effect; nearly all actives have a fitted effect of over 70% in size
Active calls of the source: *; ? = inconclusive; / = not tested or not shown. Unless noted, calls come from the whole dose curve; as a rule, active = well fitted curve in the direction sought with a large enough effect; inconclusive = small, poorly fitted or top-dose-only effect, or another doubt; inactive = no such curve, though single readings can be large; an effect the other way counts as inactive or inconclusive.

SMILES | D2 PAM-1 | D2 ag-1 | Apoferritin bind | D2 ag-2 | D2 PAM-2 | D2 antagonist | D3 ag | D2 ag-3
CCCc1nc2ccc(NC(C)=O)cc2c(=O)n1Cc1ccccc1Cl | -2 | -2 | -15% | 0 | 1 | -1 | -7% | 0%
Cc1cccc(NC(=O)NCCN2CCN(c3ccccc3)CC2)c1C | -29 | 5 | -2% | 57* | -26 | 57* | 12% | 4%
O=C(O)c1cc([N+](=O)[O-])ccc1Nc1ccccc1 | 2 | -5 | -20% | 0 | -11 | 11 | / | /
Cc1ccc(OCC(O)CN2CCN(c3ccccn3)CC2)c(C)c1 (stereo unspecified) | 21 | ? | -7% | 71* | -27 | 64* | ? | ?
COc1cc(CCC(C)NCc2ccccc2)ccc1O (stereo unspecified) | -12 | ? | 13% | 79* | -35 | 75* | -4% | ?
O=C(COCc1nc2ccccc2c(=O)[nH]1)NCC1CCCCC1 | -5 | -3 | 3% | 1 | -8 | -15 | / | /
O=c1[nH]c(CN2CCN(c3ccccc3)CC2)nc2scc(-c3ccccc3)c12 | -10 | -5 | 7% | 8 | 4 | 32* | ? | 24%
O=C(CCN1CCN(c2ccccn2)CC1)Nc1ccc(F)cc1 | -17 | 12 | -5% | 69* | -24 | 67* | ? | 29%
CC(O)CNc1nc2sc3c(c2c(=O)n1CCc1ccccc1)CCCCC3 (stereo unspecified) | -9 | 3 | -18% | / | / | / | / | /
COc1ccc(CN2CCN(C(=O)c3ccco3)CC2)cc1OC | ? | 84* | 0% | 86* | -23 | 60* | ? | 16µM*
O=C(Nc1ccnn1C1CCN(C/C=C/c2ccccc2)CC1)C1CCCC1 | -18 | 4 | -10% | 58* | -21 | 28 | -3% | 6%
CCNc1nc(C#N)nc2c1ncn2-c1cc(F)cc(F)c1 | / | / | / | 0 | 7 | 12 | -5% | -1%
O=C(C1CCN(S(=O)(=O)c2ccccc2F)CC1)N1CCc2ccccc21 | -2 | 4 | / | 0 | 11 | 18 | / | /
O=c1[nH]c(C2CCCN(S(=O)(=O)c3ccc(F)cc3)C2)nc2c1nnn2Cc1ccc(F)cc1 (stereo unspecified) | -3 | 0 | -14% | 1 | -5 | 68* | 4% | -3%
CCOc1cc(/C=C(\C(=O)O)c2ccc(S(=O)(=O)N3CCCC3)s2)ccc1OC | 0 | 3 | / | 0 | 2 | 9 | / | /
CC(CCC(=O)O)C1CCC2C3CCC4C[C@H](O)CCC4(C)C3CC(=O)C12C (stereo partly specified) | -6 | -3 | 0% | 52* | -20 | 24 | 28% | 10%
Cc1nc2ncnn2c(C)c1CCC(=O)N1CCOCC1 | -3 | -4 | -4% | 1 | 7 | 1 | / | /
COc1ccccc1NC(=O)CN1CCN(c2ccccn2)CC1 | 5 | ? | -2% | 14 | 12 | 50* | 29% | ?
CCN1CCN(C(c2cccnc2)c2c(NC(=O)c3ccco3)sc(C)c2C)CC1 (stereo unspecified) | -1 | 2 | / | 0 | -5 | -10 | / | /
Cc1oc(-c2ccccc2Cl)nc1CS(=O)CC(=O)N1CCN(c2ccccc2)CC1 (stereo unspecified) | 15 | 3 | -11% | 43* | -3 | -16 | 0% | 4%
CCOC(=O)C(C(=O)OCC)C1CCS(=O)(=O)C1 (stereo unspecified) | -2 | 0 | -3% | 0 | 14 | -2 | / | /

High-throughput results: PubChem BioAssay, National Center for Advancing Translational Sciences (NCATS)
